The target in assay [1] is Sphingosine kinase 1 (Homo sapiens) (UniProt Q9NYA1). The following applies: at 1 µM.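 Also: mean SPHK1 inhibition value reported from the GSK PKIS kinase panel screen.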
For assay [2], the target named is T1, Sphingosine kinase 2 (Homo sapiens) (UniProt Q9NRA0).
T1 sequence (whole entry): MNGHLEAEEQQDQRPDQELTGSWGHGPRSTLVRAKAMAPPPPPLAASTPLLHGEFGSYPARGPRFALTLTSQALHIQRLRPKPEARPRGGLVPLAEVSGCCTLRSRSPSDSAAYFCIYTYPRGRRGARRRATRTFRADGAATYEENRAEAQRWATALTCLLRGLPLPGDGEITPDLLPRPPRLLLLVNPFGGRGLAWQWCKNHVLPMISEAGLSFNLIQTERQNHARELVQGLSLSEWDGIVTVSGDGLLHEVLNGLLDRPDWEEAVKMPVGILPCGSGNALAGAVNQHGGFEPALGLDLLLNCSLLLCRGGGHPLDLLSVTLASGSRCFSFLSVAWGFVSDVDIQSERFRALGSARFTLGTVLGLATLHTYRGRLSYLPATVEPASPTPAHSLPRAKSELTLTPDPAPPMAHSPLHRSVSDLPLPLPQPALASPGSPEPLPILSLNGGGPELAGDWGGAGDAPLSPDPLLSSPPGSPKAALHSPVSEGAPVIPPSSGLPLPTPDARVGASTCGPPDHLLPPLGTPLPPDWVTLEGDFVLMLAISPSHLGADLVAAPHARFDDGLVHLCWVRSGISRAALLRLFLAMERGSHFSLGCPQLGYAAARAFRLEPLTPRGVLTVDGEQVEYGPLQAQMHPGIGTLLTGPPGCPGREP
Conditions: at 0.1 µM.

Assay [3] deals with T1, Sphingosine kinase 2 (Homo sapiens). Conditions: at 1 µM.
In assay [4] the target is Casein kinase II subunit alpha (Homo sapiens) (UniProt P68400). The following applies: at 0.1 µM.
Chain of Casein kinase II subunit alpha (Homo sapiens) (P68400 whole entry, looked up): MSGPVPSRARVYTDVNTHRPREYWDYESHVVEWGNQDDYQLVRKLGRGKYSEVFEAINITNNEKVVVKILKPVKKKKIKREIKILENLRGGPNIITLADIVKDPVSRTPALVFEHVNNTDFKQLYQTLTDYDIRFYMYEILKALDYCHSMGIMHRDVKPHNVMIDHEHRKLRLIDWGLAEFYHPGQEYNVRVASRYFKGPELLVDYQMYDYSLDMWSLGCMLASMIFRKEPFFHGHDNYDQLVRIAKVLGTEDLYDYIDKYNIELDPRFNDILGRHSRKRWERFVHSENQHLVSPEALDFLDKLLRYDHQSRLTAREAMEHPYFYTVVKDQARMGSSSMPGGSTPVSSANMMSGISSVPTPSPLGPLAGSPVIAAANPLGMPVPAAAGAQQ
The target is the same in assay [5]. The following applies: at 1 µM.
For assay [6], the target named is T2, Inhibitor of nuclear factor kappa-B kinase subunit alpha (Homo sapiens) (UniProt O15111).
T2 sequence (whole entry): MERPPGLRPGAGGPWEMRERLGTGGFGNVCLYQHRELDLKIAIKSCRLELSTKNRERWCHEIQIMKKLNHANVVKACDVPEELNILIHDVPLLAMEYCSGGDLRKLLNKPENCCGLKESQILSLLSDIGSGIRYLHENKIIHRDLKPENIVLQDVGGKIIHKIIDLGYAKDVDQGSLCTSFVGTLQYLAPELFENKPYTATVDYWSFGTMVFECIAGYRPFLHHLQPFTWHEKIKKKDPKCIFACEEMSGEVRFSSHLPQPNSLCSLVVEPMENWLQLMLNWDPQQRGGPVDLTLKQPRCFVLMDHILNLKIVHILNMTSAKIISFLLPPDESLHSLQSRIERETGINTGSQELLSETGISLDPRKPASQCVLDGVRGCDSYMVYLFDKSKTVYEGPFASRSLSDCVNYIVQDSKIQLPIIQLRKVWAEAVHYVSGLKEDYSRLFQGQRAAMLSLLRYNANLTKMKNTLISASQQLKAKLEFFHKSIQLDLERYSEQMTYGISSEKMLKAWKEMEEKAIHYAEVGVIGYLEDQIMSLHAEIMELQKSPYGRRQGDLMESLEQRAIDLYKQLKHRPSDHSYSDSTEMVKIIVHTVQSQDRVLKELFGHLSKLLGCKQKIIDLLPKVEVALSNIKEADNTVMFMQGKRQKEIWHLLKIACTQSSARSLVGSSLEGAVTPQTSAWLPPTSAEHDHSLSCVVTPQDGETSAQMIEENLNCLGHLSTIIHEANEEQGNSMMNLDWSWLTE
The following applies: at 0.1 µM.

The target in assay [7] is T2, Inhibitor of nuclear factor kappa-B kinase subunit alpha (Homo sapiens). The following applies: at 1 µM.
The target of assay [8] is T3, Inhibitor of nuclear factor kappa-B kinase subunit beta (Homo sapiens) (UniProt O14920).
T3 sequence (whole entry): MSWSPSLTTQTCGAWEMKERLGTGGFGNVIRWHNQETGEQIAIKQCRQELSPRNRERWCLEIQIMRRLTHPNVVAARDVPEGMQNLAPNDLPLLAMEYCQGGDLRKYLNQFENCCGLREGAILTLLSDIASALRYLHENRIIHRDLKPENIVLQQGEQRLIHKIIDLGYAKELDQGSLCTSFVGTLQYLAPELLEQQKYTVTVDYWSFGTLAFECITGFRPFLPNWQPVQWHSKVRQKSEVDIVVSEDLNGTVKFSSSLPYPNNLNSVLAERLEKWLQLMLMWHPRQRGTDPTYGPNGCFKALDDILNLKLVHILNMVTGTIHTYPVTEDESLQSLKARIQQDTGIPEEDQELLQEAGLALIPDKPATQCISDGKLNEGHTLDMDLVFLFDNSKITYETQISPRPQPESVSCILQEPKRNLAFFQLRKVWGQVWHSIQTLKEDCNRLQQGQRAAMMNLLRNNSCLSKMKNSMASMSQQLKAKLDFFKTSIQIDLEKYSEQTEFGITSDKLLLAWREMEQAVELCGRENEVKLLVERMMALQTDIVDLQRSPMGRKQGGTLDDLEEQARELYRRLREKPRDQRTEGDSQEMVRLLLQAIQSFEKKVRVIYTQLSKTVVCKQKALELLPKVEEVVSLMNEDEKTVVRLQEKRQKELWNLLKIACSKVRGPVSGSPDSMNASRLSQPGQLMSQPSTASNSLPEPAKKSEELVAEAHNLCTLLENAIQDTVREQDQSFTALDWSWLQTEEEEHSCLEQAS
Conditions: at 0.1 µM.

The target of assay [9] is T3, Inhibitor of nuclear factor kappa-B kinase subunit beta (Homo sapiens). The following applies: at 1 µM.
Assay [10] deals with T4, Inhibitor of nuclear factor kappa-B kinase subunit epsilon (Homo sapiens) (UniProt Q14164).
T4 sequence (whole entry): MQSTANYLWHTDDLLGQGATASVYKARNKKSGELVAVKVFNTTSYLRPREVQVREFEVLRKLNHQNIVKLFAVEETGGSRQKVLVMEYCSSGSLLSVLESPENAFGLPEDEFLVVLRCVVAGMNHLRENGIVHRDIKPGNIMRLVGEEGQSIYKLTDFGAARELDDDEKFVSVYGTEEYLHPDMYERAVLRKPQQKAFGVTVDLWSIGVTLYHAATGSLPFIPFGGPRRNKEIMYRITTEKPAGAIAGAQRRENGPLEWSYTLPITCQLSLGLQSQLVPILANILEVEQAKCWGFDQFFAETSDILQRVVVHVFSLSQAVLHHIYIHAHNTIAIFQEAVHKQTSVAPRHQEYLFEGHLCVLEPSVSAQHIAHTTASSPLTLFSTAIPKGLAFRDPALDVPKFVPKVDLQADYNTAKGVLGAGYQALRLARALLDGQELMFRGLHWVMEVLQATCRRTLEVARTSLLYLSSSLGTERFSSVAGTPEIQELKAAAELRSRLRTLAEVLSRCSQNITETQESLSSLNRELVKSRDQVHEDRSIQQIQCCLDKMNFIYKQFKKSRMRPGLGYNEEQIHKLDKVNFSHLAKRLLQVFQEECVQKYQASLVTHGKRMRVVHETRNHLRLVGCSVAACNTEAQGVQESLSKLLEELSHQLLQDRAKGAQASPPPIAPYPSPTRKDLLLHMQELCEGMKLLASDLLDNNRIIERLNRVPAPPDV
The following applies: at 0.1 µM.

The target in assay [11] is T4, Inhibitor of nuclear factor kappa-B kinase subunit epsilon (Homo sapiens). Conditions: at 1 µM.
Assay [12] addresses T5, Serine/threonine-protein kinase Nek1 (Homo sapiens) (UniProt Q96PY6).
T5 sequence (whole entry): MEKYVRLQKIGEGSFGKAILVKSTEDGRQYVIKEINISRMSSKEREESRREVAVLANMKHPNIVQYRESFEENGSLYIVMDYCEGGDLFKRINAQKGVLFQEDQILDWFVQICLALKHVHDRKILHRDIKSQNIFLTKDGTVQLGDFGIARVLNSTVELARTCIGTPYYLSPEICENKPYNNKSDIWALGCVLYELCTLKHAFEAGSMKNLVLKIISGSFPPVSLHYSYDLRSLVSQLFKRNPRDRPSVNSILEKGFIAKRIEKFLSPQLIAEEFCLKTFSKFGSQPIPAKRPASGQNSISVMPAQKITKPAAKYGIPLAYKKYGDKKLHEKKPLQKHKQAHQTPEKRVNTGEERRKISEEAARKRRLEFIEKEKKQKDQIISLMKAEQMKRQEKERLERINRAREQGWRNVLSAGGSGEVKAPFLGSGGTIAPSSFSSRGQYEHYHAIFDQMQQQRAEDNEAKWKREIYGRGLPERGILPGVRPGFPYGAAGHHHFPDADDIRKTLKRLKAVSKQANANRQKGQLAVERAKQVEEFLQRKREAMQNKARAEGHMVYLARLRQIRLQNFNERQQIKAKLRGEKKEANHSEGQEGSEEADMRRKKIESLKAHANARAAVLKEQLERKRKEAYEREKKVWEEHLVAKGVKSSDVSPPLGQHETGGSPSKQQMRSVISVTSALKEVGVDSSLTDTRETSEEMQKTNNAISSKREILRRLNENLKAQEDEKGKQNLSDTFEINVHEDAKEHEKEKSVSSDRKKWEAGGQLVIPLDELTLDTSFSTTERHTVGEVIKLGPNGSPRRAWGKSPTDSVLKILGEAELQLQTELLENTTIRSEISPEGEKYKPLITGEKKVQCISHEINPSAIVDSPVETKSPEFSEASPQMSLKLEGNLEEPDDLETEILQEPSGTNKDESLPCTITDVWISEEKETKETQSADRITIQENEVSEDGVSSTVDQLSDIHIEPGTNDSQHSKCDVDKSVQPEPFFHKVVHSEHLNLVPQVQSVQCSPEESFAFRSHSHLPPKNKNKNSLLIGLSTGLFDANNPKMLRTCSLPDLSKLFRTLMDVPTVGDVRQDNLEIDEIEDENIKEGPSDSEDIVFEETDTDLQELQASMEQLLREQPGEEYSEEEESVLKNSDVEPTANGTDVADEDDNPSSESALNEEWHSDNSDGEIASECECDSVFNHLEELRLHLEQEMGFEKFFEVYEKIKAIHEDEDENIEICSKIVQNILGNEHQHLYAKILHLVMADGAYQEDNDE
Conditions: at 0.1 µM.

The target of assay [13] is T5, Serine/threonine-protein kinase Nek1 (Homo sapiens). The following applies: at 1 µM.
Assay [14] has as its target T6, Serine/threonine-protein kinase Nek2 (Homo sapiens) (UniProt P51955).
T6 sequence (whole entry): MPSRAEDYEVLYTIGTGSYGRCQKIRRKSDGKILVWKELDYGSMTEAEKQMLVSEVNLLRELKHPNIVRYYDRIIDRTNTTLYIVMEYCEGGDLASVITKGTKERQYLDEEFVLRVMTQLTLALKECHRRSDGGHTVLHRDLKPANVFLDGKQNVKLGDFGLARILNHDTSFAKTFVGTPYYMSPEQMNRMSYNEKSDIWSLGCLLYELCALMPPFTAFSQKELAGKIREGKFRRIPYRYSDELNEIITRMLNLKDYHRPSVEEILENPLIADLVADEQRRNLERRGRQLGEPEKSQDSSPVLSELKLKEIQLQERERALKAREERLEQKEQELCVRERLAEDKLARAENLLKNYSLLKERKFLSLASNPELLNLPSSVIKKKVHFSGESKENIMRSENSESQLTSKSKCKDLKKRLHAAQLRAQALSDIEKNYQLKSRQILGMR
The following applies: at 0.1 µM.

The target of assay [15] is T6, Serine/threonine-protein kinase Nek2 (Homo sapiens). The following applies: at 1 µM.
For assay [16], the target named is Serine/threonine-protein kinase Nek6 (Homo sapiens) (UniProt Q9HC98). The following applies: at 0.1 µM.
Chain of Serine/threonine-protein kinase Nek6 (Homo sapiens) (Q9HC98 whole entry): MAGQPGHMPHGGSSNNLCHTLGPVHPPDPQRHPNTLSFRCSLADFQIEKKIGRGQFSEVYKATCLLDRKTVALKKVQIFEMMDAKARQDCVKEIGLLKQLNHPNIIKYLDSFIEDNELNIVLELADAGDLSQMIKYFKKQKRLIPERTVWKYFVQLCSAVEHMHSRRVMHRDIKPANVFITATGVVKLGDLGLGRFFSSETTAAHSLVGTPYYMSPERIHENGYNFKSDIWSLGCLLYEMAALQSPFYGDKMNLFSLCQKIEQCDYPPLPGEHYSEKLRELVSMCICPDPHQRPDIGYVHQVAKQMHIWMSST
The target is the same in assay [17]. Conditions: at 1 µM.
Assay [18] concerns the target Serine/threonine-protein kinase Nek7 (Homo sapiens) (UniProt Q8TDX7). The following applies: at 0.1 µM.
The target is the same in assay [19]. The following applies: at 1 µM.
The target of assay [20] is T7, Serine/threonine-protein kinase Nek9 (Homo sapiens) (UniProt Q8TD19).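 Also: reported value is the mean percent inhibition of NEK9.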
T7 sequence (whole entry): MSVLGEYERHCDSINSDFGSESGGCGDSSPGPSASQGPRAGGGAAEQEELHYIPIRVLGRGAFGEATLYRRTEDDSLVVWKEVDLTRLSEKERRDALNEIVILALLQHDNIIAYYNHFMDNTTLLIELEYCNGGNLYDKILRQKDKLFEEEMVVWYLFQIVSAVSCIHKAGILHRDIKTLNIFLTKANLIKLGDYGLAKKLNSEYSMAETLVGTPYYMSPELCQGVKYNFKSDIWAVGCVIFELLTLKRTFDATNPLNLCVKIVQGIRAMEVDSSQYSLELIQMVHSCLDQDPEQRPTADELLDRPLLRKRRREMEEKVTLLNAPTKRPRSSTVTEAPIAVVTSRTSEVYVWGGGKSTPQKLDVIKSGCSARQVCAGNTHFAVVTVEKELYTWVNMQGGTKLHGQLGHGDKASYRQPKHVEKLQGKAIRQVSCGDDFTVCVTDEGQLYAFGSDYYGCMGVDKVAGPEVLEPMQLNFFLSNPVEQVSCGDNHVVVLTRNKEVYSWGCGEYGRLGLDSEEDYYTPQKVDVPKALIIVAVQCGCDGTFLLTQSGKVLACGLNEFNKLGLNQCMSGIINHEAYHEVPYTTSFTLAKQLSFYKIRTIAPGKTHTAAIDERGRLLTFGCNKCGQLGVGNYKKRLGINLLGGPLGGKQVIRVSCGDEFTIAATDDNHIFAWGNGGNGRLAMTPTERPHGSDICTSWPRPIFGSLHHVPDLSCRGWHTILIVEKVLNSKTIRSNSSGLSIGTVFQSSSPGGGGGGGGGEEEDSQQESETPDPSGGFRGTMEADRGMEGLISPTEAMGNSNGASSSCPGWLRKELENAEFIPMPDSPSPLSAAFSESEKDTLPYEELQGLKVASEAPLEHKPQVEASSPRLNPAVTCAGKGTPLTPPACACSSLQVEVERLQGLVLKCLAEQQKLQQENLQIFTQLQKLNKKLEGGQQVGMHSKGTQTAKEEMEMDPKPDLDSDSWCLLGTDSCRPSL
The following applies: at 0.1 µM.

These results are taken from ChEMBL document CHEMBL1961873, “Compounds: GSK PKIS; Assays: Nanosyn kinase panel” (2012).

Chain of Serine/threonine-protein kinase Nek7 (Homo sapiens) (Q8TDX7 whole entry, looked up): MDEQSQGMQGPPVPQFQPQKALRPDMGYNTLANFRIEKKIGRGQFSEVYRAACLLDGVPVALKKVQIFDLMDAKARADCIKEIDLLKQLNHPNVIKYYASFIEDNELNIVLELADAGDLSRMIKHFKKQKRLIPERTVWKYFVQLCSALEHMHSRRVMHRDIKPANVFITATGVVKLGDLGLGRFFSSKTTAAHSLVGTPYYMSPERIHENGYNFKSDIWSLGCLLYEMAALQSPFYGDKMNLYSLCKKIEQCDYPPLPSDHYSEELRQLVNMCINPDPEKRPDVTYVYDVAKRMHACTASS
Chain of Sphingosine kinase 1 (Homo sapiens) (Q9NYA1 whole entry): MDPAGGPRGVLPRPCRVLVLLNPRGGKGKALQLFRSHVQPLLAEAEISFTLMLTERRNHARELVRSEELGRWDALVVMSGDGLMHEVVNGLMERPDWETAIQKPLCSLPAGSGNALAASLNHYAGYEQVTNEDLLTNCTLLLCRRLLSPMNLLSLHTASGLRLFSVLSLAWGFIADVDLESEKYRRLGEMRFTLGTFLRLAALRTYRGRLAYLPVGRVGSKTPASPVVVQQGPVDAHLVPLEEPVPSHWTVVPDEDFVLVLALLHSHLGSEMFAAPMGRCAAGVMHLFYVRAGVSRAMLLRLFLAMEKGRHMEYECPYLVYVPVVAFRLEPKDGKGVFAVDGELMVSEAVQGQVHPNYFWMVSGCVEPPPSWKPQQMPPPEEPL

Regarding `CCn1c(-c2nonc2N)nc2c(C#CC(C)(C)O)ncc(OC3CCNCC3)c21`, the inhibition in assay [1] is 4.1%; in [2] it was -2.62%; in assay [3] it was 0.82%; in [4] it was 5.58%; in assay [5] it was 2.13%; in assay [6] it was 3.92%. The inhibition came out at 0.96% in [7]; 4.3% in [8]; 5.45% in [9]; 79.5% in [10]; 95.8% in assay [11]; 2.28% in [12]. The inhibition in assay [13] was 2.37%; in [14], 3.31%; in assay [15] it was 2.51%; in assay [16], -0.18%; in assay [17], 1.86%; in assay [18], -3.88%. Further, the inhibition in assay [19] was determined as 5.15%; in [20], 2.14%.

As a reminder, the inhibition is the relative decrease from the control value, in per cent.
